Test results published in article PMC8384837, “Expanding the binding specificity for RNA recognition by a PUF domain”.
Numbering of substitutions follows the chain as printed.

Tests used:
Assay in all cases: yeast three-hybrid, YBZ-1, SC-Leu-His + 0.5 mM 3-AT, 4 days
Conditions in all cases: tags: N-Gal4 AD-HA kept; label: inside an RPR1-promoter hybrid RNA with tandem MS2 sites; ssRNA
[1] = target: T1, PUM1 PUF domain R6-SRQ (Homo sapiens, UniProt Q14671 828-1176, N1043S;Y1044R)
T1 sequence: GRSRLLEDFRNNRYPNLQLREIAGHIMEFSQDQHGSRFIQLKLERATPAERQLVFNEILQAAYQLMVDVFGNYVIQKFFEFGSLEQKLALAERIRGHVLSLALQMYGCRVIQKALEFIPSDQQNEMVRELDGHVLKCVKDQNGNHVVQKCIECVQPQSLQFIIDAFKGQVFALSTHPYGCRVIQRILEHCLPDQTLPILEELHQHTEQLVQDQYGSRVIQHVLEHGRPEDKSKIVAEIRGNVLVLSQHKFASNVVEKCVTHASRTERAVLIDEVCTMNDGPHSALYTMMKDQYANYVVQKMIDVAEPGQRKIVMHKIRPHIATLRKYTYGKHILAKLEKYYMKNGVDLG
In short: (§1)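 Pumilio-1 PUF domain libraries, randomized at the three base-contacting residues of each repeat, were co-expressed with matching RNA elements from a centromeric plasmid in strain YBZ-1, which carries a LexA–MS2 coat fusion and a HIS3 reporter. Transformants grew for four days on SC-Leu (input) or on SC-Leu-His + 0.5 mM 3-AT (selection), and the repeat regions were PCR-amplified and Illumina-sequenced. The interaction score is the log change in variant frequency from input to selection. That logarithm is base 2, with a pseudocount of 1 where a variant was absent.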

[2] = target: T2, PUM1 PUF domain R6-QWL (Homo sapiens, UniProt Q14671 828-1176, N1043Q;Y1044W;Q1047L)
T2 sequence: T1 sequence with S216Q, R217W, Q220L
In short: as §1

[3] = target: PUM1 PUF domain R2-RKQ (Homo sapiens, UniProt Q14671 828-1176, N899R;Y900K)
In short: as §1

[4] = target: PUM1 PUF domain R5-GRS (Homo sapiens, UniProt Q14671 828-1176, C1007G;Q1011S)
Sequence of PUM1 PUF domain R5-GRS (Q14671 828-1176 C1007G/Q1011S): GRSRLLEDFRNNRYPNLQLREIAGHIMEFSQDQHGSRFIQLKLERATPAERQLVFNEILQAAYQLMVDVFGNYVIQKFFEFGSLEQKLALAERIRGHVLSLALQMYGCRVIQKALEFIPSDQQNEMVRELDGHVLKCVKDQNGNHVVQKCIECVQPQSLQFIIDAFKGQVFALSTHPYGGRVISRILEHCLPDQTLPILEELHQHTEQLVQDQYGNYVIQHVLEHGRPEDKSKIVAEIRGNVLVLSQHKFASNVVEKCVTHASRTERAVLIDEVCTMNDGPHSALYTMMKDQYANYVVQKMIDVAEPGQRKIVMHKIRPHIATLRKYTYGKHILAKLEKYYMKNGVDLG
In short: as §1

[5] = target: PUM1 PUF domain R5-WWQ (Homo sapiens, UniProt Q14671 828-1176, C1007W;R1008W)
In short: as §1

[6] = target: PUM1 PUF domain R5-EWD (Homo sapiens, UniProt Q14671 828-1176, C1007E;R1008W;Q1011D)
In short: as §1

[7] = target: PUM1 PUF domain R3-MRL (Homo sapiens, UniProt Q14671 828-1176, C935M;Q939L)
In short: as §1

[8] = target: PUM1 PUF domain R8-PWC (Homo sapiens, UniProt Q14671 828-1176, N1122P;Y1123W;Q1126C)
In short: as §1

[9] = target: PUM1 PUF domain R8-NFR (Homo sapiens, UniProt Q14671 828-1176, Y1123F;Q1126R)
In short: as §1

[10] = target: PUM1 PUF domain R8-GWH (Homo sapiens, UniProt Q14671 828-1176, N1122G;Y1123W;Q1126H)
In short: as §1

[11] = target: PUM1 PUF domain R5-RQK (Homo sapiens, UniProt Q14671 828-1176, C1007R;R1008Q;Q1011K)
In short: as §1

[12] = target: PUM1 PUF domain R5-KQW (Homo sapiens, UniProt Q14671 828-1176, C1007K;R1008Q;Q1011W)
In short: as §1

[13] = target: PUM1 PUF domain R5-QAR (Homo sapiens, UniProt Q14671 828-1176, C1007Q;R1008A;Q1011R)
In short: as §1

[14] = target: PUM1 PUF domain R1-KWV (Homo sapiens, UniProt Q14671 828-1176, S863K;R864W;Q867V)
In short: as §1

[15] = target: PUM1 PUF domain R3-MRT (Homo sapiens, UniProt Q14671 828-1176, C935M;Q939T)
In short: as §1

[16] = target: T3, PUM1 PUF domain R6-FHR (Homo sapiens, UniProt Q14671 828-1176, N1043F;Y1044H;Q1047R)
T3 sequence: T1 sequence with S216F, R217H, Q220R
In short: as §1

[17] = target: T4, PUM1 PUF domain R6-LYM (Homo sapiens, UniProt Q14671 828-1176, N1043L;Q1047M)
T4 sequence: T1 sequence with S216L, R217Y, Q220M
In short: as §1

[18] = target: T5, PUM1 PUF domain R6-AFF (Homo sapiens, UniProt Q14671 828-1176, N1043A;Y1044F;Q1047F)
T5 sequence: T1 sequence with S216A, R217F, Q220F
In short: as §1

[19] = target: PUM1 PUF domain R5-PHR (Homo sapiens, UniProt Q14671 828-1176, C1007P;R1008H;Q1011R)
In short: as §1

[20] = target: PUM1 PUF domain R4-RMS (Homo sapiens, UniProt Q14671 828-1176, N971R;H972M;Q975S)
In short: as §1

GGCUAGAACUAGUGGAUCCCCCGGCGCCCGGCGGCUCGAGCCCGGGUAAGUGAAAAUAGUCUGCAUGCCGCCGGGCGCCAUGCCUGCAGGUCGACUCUAGAAAACAUG
binding signal [1]: 3.17 log2 enrichment (interaction score) | binding signal [2]: 4.43 log2 enrichment (interaction score)

GGCUAGAACUAGUGGAUCCCCCGGCGCCCGGCGGCUCGAGCCCGGGUAAGUGUAAAGAGUCUGCAUGCCGCCGGGCGCCAUGCCUGCAGGUCGACUCUAGAAAACAUG
binding signal [3]: 2.92 log2 enrichment (interaction score)

GGCUAGAACUAGUGGAUCCCCCGGCGCCCGGCGGCUCGAGCCCGGGUAAGUGUGAAUAGUCUGCAUGCCGCCGGGCGCCAUGCCUGCAGGUCGACUCUAGAAAACAUG
binding signal [4]: 2.01 log2 enrichment (interaction score) | binding signal [5]: 2.01 log2 enrichment (interaction score) | binding signal [6]: 2.28 log2 enrichment (interaction score)

GGCUAGAACUAGUGGAUCCCCCGGCGCCCGGCGGCUCGAGCCCGGGUAAGUGUAAGUAGUCUGCAUGCCGCCGGGCGCCAUGCCUGCAGGUCGACUCUAGAAAACAUG
binding signal [7]: 2.68 log2 enrichment (interaction score)

GGCUAGAACUAGUGGAUCCCCCGGCGCCCGGCGGCUCGAGCCCGGGUAAGCGUAAAUAGUCUGCAUGCCGCCGGGCGCCAUGCCUGCAGGUCGACUCUAGAAAACAUG
binding signal [8]: 2.98 log2 enrichment (interaction score) | binding signal [9]: 3.71 log2 enrichment (interaction score) | binding signal [10]: 3.5 log2 enrichment (interaction score)

GGCUAGAACUAGUGGAUCCCCCGGCGCCCGGCGGCUCGAGCCCGGGUAAGUGUCAAUAGUCUGCAUGCCGCCGGGCGCCAUGCCUGCAGGUCGACUCUAGAAAACAUG
binding signal [11]: 3.94 log2 enrichment (interaction score) | binding signal [4]: 1.13 log2 enrichment (interaction score) | binding signal [12]: 4.59 log2 enrichment (interaction score) | binding signal [13]: 4.51 log2 enrichment (interaction score)

GGCUAGAACUAGUGGAUCCCCCGGCGCCCGGCGGCUCGAGCCCGGGUAAGUGUAAAUCGUCUGCAUGCCGCCGGGCGCCAUGCCUGCAGGUCGACUCUAGAAAACAUG
binding signal [14]: 5.68 log2 enrichment (interaction score)

GGCUAGAACUAGUGGAUCCCCCGGCGCCCGGCGGCUCGAGCCCGGGUAAGUGUAAAUGGUCUGCAUGCCGCCGGGCGCCAUGCCUGCAGGUCGACUCUAGAAAACAUG
binding signal [14]: 0.79 log2 enrichment (interaction score)

GGCUAGAACUAGUGGAUCCCCCGGCGCCCGGCGGCUCGAGCCCGGGUAAGUGUAAUUAGUCUGCAUGCCGCCGGGCGCCAUGCCUGCAGGUCGACUCUAGAAAACAUG
binding signal [7]: 1.67 log2 enrichment (interaction score) | binding signal [15]: 3.61 log2 enrichment (interaction score)

GGCUAGAACUAGUGGAUCCCCCGGCGCCCGGCGGCUCGAGCCCGGGUAAGUGUUAAUAGUCUGCAUGCCGCCGGGCGCCAUGCCUGCAGGUCGACUCUAGAAAACAUG
binding signal [11]: 4.75 log2 enrichment (interaction score) | binding signal [4]: 4.35 log2 enrichment (interaction score) | binding signal [12]: 2.43 log2 enrichment (interaction score) | binding signal [5]: 2.93 log2 enrichment (interaction score) | binding signal [13]: 3.17 log2 enrichment (interaction score)

GGCUAGAACUAGUGGAUCCCCCGGCGCCCGGCGGCUCGAGCCCGGGUAAGUGUAAAUAGUCUGCAUGCCGCCGGGCGCCAUGCCUGCAGGUCGACUCUAGAAAACAUG
binding signal [16]: 3.45 log2 enrichment (interaction score) | binding signal [17]: 5.36 log2 enrichment (interaction score) | binding signal [18]: 5.23 log2 enrichment (interaction score) | binding signal [9]: 3.8 log2 enrichment (interaction score) | binding signal [4]: 3.71 log2 enrichment (interaction score) | binding signal [19]: 2.42 log2 enrichment (interaction score) | binding signal [20]: 4.65 log2 enrichment (interaction score)
